Assay outcomes as filed in PubChem.
Rows were chosen to be rich in hits. Some 9.2% of all compounds tested hit in one or more screens of this group.
Rab9 promoter act: activators of Rab9 promoter | Potency, µM (top dose mostly 9.22 µM), without a hit: at the highest dose activation, negative = inhibition, hits mostly activators | 2.8% of 320,000 active | Huh7 Rab9 promoter-luciferase reporter, luminescence, 24 h; note: % of control where 0% means no effect; nearly all actives have a fitted effect of over 60% in size
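Using Huh7 cells stably transfected with Rab9 promoter–luciferase, compounds were incubated 24 h at 37 °C, 5% CO2; luciferase luminescence was read 10 min after reagent addition.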
SMN2 splice enh: SMN2 splice variant enhancement; 2.8% of 210,000 active; HEK293 SMN2-luciferase splicing reporter, luminescence, 30-36 h; Potency, µM (doses to about 46.1 µM), without a hit: at the highest dose activity change, positive = activation, actives largely listed as activators; AID 1458; note: % of control where 0% means no effect; nearly all actives have a fitted effect of over 55% in size
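qHTS luciferase splicing reporter: luminescence rises when SMN2 exon 7 is included in transfected HEK293 cells. Compound exposure lasted 30-36 h at 37C, with 4.5 mM final sodium butyrate as control, followed by a ONE-Glo read.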
ELG1 genotox: induces genotoxicity in HEK293T cells with luciferase-tagged ELG1; Potency, µM (series often up to 46 µM), inactives show at the top dose activity change, positive = activation, actives largely listed as activators; HEK293T ELG1-luciferase reporter, luminescence, 16 h; 1.3% of 330,000 active; note: % of control where 0% means no effect; nearly all actives have a fitted effect of over 60% in size
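HEK293T cells expressing luciferase-tagged ELG1 were exposed to compound or DMSO vehicle for 16 hr at 37 °C and 5% CO2. Luciferase activity was then measured with ONE-Glo after 30 min at room temperature.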
NPC1 promoter act: activators of NPC1 promoter | Huh7 NPC1 promoter luciferase reporter, 24 h | Potency, µM (series often up to 9.22 µM), for the others: top-dose activation, actives largely listed as activators | 2.4% of 320,000 active | AID 485313; note: % of control where 0% means no effect; nearly all actives have a fitted effect of over 60% in size
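Stably transfected Huh7 (NPC1 promoter→luciferase), 1500 cells/well in Opti-MEM + 10% FBS, 2 h settle, then compound 24 h at 37 °C. Luminescence after 10 min with Amplite reagent.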
FLuc counter: counter-screen for miR-21 project: firefly luciferase inhibitors or activators. P08659. purified FLuc, Km substrates, luminescence inhibition. Potency, µM (top dose mostly 57.5 µM), for the others: top-dose activity change, negative = inhibition, usual class: inhibitors. 6.9% of 360,000 active. AID 588342;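 note: plate controls were vehicle for no effect and reference inhibitor for full effect; nearly all actives have a fitted effect of over 55% in size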
Target sequence (P08659 whole entry, looked up): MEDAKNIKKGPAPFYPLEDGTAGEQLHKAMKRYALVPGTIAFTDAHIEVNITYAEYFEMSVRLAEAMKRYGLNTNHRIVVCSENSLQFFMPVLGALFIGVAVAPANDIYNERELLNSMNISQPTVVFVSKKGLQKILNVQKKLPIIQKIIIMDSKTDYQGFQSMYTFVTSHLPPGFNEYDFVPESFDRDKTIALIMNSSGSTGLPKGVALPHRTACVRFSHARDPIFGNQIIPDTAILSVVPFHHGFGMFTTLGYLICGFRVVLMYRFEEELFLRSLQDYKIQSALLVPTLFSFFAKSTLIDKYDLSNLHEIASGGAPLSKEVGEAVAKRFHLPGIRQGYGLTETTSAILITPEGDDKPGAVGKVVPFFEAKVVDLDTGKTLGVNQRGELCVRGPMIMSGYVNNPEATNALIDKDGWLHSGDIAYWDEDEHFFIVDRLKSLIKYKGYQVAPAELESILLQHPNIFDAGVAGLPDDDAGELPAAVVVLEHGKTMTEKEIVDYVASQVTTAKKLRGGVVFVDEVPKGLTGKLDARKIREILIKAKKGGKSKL
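Biochemical qHTS of compounds, final roughly 60 µM downward over six points, against 10 nM purified firefly luciferase using Km concentrations of substrates (10 uM D-luciferin, 10 uM ATP) in Tris acetate pH 7.5 buffer; luminescence output.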
ELG1 DNA repair: ELG1-dependent DNA repair inhibition | AID 504467 | HEK293T ELG1-luciferase reporter, luminescence, 16 h; DNA damage induced by 5-fluorouridine | Potency, µM (top dose mostly 46.1 µM), for inactives: at the highest dose activity change, negative = inhibition, usual class: inhibitors | 2.3% of 330,000 active; note: % is set by controls: 0 for no effect and ±100 for the full control effect; nearly all actives have a fitted effect of over 55% in size
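5-Fluorouridine DNA damage + compound/DMSO, 2,000 cells/well, 16 h, 37 °C/5% CO2. ONE-Glo, 30 min RT, luminescence. Readout = decrease in reporter signal.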
* marks the source's active call; other numbers are inactive results; ? = inconclusive; / = no result shown; [ ] = remark or other dose. Calls come from the whole dose curve; as a rule, active = well fitted curve in the direction sought with a large enough effect; inconclusive = small, poorly fitted or top-dose-only effect, or another doubt; inactive = no such curve, though single readings can be large; an effect the other way counts as inactive or inconclusive. Potency is the fitted concentration of half-maximal effect.

SMILES	Rab9 promoter act	SMN2 splice enh	ELG1 genotox	NPC1 promoter act	FLuc counter	ELG1 DNA repair
COc1ccc(CCn2c(=O)c3cccnc3n(CC(=O)Nc3ccc(C)cc3C)c2=O)cc1OC	/	-9%	/	/	-2%	/
CN(C)S(=O)(=O)c1ccc(NC(=S)NC(=O)c2cccs2)cc1	14%	/	-1%	0%	?	7%
Cc1nn(Cc2cccc(C(=O)NC34CC5CC(CC(C5)C3)C4)c2)c(C)c1Br	0%	-50%	-10%	-3%	-9%	23µM*
CCCn1nc(C(=O)NNC(=O)c2ccc(C)c(C)c2)c2ccccc2c1=O	/	/	-2%	/	/	?
Cc1cccc(NC(=O)CSc2nnc(N)s2)c1	/	?	/	/	-3%	/
CN(c1ccc(C(=O)Nc2ccc3c(c2)OCCO3)cc1)S(C)(=O)=O	1.6µM*	11µM*	?	2.2µM*	7.6µM*	?
CN(C)c1oc(/C=C/c2ccccc2)nc1C#N	?	13µM*	?	?	17µM*	?
COC(=O)c1ccc(NC(=O)Nc2ccccc2F)cc1	0.45µM*	2.5µM*	?	0.4µM*	2.1µM*	?
O=C(CNc1ccccc1)N/N=C/c1c(O)ccc2ccccc12	-25%	/	8%	-25%	-16%	?
COc1ccc(NC(=O)Nc2ccccc2F)c(C)c1	?	/	7%	24%	-9%	?
COCCN1CCN(C(=O)c2cc(COc3cncc(Cl)c3)on2)CC1	4%	/	-8%	-2%	0%	-5%
O=C(NC12CC3CC(CC(C3)C1)C2)c1ccco1	0%	/	-5%	2%	-9%	?
CC1=Nc2cc(C(=O)NCCc3ccc(Cl)cc3)ccc2Sc2c(C)ccc(C)c21	/	-46%	/	/	-3%	/
NC(=O)CSc1nc(C2CC2)nc2sc3c(c12)CCCC3	2.5µM*	/	9.2µM*	2.8µM*	1.5µM*	?
COc1ccc(-c2noc(-c3ccccc3C(=O)Nc3cccnc3)n2)cc1	29%	5%	-9%	16%	13µM*	?
BrCCOCCOc1ccc2ccccc2c1	?	?	?	?	15µM*	?
CN(C)c1cccc(C(=O)Nc2ccc(S(=O)(=O)Nc3nccs3)cc2)c1	/	/	4%	/	/	22%
COc1cc(OC)c(NS(=O)(=O)c2c(C)nc3sc(C)cn3c2=O)cc1Cl	/	/	/	/	-9%	/
COc1ccccc1C(=O)NCCC(=O)NCC1CCCCC1	/	/	6%	/	/	2%
C/C(=N\NC(=O)c1cccc(S(=O)(=O)N2CCCC2)c1)c1ccc(F)cc1	-5%	/	14%	2%	1%	1%
COc1ccc(OCC(=O)Nc2nc3ccc(NC(C)=O)cc3s2)cc1	19%	9%	12%	7%	-15%	?
O=C(/C=C1\NCC2c3ccccc3CCN2C1=O)c1ccccc1 (stereo not given)	3.5µM*	2.8µM*	-2%	4µM*	1.2µM*	10%
Cc1cc(C(=O)OC(C)C(=O)N2CCc3ccccc32)ccc1[N+](=O)[O-] (stereo not given)	-1%	/	18%	-1%	3%	-2%
COC(=O)c1ccc(NC(=O)CCc2c(C)nc3c(c2C)c(=O)n(C)c(=O)n3C)cc1	/	?	/	/	-4%	/
Cc1ccc(S(=O)(=O)CCC(=O)OCC(=O)N(Cc2ccccc2)C(C)C)cc1	-1%	/	2%	-1%	0%	4%
Cc1cccc(C(=O)Oc2ccc(/C=N/NC(=O)c3ccccc3O)cc2)c1	27%	5%[1.84 µM]	16%	17%	13µM*	?
O=C(NC1CCCCCCC1)c1ccccc1O	3.5µM*	5%	16%	4µM*	15µM*	?
CC(C)CC1NC(=O)N(CC(=O)c2ccc3c(c2)OCCO3)C1=O (stereo not given)	1.1µM*	13µM*	?	2.8µM*	11µM*	?
O=C(Nc1ccc2[nH]ccc2c1)c1ccc(F)cc1	0.5µM*	/	?	0.4µM*	1.5µM*	?
